# From the supplement of paper PMC8728848
# The full list was thinned out, with the strongest signals kept by preference.
# B1: DC-ASGPR Long (Homo sapiens) (protein)
# chain: MTRTYENFQYLENKVKVQGFKNGPLPLQSLLQRLRSGPCHLLLSLGLGLLLLVIICVVGFQNSKFQRDLVTLRTDFSNFTSNTVAEIQALTSQGSSLEETIASLKAEVEGFKQERQAGVSELQEHTTQKAHLGHCPHCPSVCVPVHSEMLLRVQQLVQDLKKLTCQVATLNNNASTEGTCCPVNWVEHQDSCYWFSHSGMSWAEAEKYCQLKNAHLVVINSREEQNFVQKYLGSAYTWMGLSDPEGAWKWVDGTDYATGFQNWKPGQPDDWQGHGLGGGEDCAHFHPDGGWNDDVCQRPYHWVCEAGLGQTSQESH
# Experiments:
# Experiment in all cases: glycan array binding signal (z-score within array); higher = stronger binding
# Settings in all cases: glycan notation: IUPAC condensed, linker removed
# [1] = target: Fuc(a1-2)Gal(b1-3)GlcNAc(b1-2)Man(a1-3)[Fuc(a1-2)Gal(b1-3)GlcNAc(b1-2)Man(a1-6)]Man(b1-4)GlcNAc(b1-4)GlcNAc
# In short: (§1)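 Negative Z-scores can be read as non-binding. The Z-score is calculated within each array and then averaged across arrays of one protein sequence at different concentrations or buffers and across linkers. Arrays, 3228 in all, were curated from the Consortium for Functional Glycomics database and kept only where the protein sequence was available.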
# [2] = target: Fuc(a1-2)Gal(b1-3)GlcNAc(b1-2)Man(a1-3)[Fuc(a1-2)Gal(b1-3)GlcNAc(b1-2)Man(a1-6)]Man(b1-4)GlcNAc(b1-4)[Fuc(a1-6)]GlcNAc
# In short: as §1
# [3] = target: Fuc(a1-2)Gal(b1-4)GlcNAc
# In short: as §1
# [4] = target: Fuc(a1-2)Gal3S(b1-4)GlcNAc
# In short: as §1
# [5] = target: Fuc(a1-2)[GalNAc(a1-3)]Gal(b1-4)GlcNAc(b1-3)Gal(b1-4)GlcNAc
# In short: as §1
# [6] = target: Fuc(a1-2)[GalNAc(a1-3)]Gal(b1-4)GlcNAc(b1-6)GalNAc
# In short: as §1
# [7] = target: Fuc(a1-2)[GalNAc(a1-4)]Gal(b1-4)GlcNAc
# In short: as §1
# [8] = target: Fuc(a1-2)[GalNAc(b1-3)]Gal
# In short: as §1
# [9] = target: Gal(a1-3)Gal(b1-3)GlcNAc(b1-6)GalNAc
# In short: as §1
# [10] = target: Gal(a1-3)Gal(b1-4)GlcNAc(b1-6)GalNAc
# In short: as §1
# [11] = target: Gal(a1-4)Gal(b1-3)GlcNAc(b1-2)Man(a1-3)[Gal(a1-4)Gal(b1-3)GlcNAc(b1-2)Man(a1-6)]Man(b1-4)GlcNAc(b1-4)GlcNAc
# In short: as §1
# [12] = target: Gal(a1-4)Gal(b1-4)GlcNAc(b1-3)Gal(b1-4)Glc
# In short: as §1
# [13] = target: Gal(b1-3)GlcNAc(b1-2)Man
# In short: as §1
# [14] = target: Gal(b1-3)GlcNAc(b1-2)Man(a1-3)[GlcNAc(b1-4)][Gal(b1-3)GlcNAc(b1-2)Man(a1-6)]Man(b1-4)GlcNAc(b1-4)GlcNAc
# In short: as §1
# [15] = target: Gal(b1-3)GlcNAc(b1-6)GalNAc
# In short: as §1
# [16] = target: Gal3S(b1-4)Glc
# In short: as §1
# [17] = target: GalNAc(b1-3)Gal(a1-4)Gal(b1-4)GlcNAc
# In short: as §1
# [18] = target: GalNAc(b1-3)Gal(a1-6)Gal(b1-4)Glc
# In short: as §1
# [19] = target: GlcNAc(b1-2)Man(a1-3)[GlcNAc(b1-4)][GlcNAc(b1-2)Man(a1-6)]Man(b1-4)GlcNAc(b1-4)GlcNAc
# In short: as §1
# [20] = target: GlcNAc(b1-2)[GlcNAc(b1-6)]Man(a1-6)[GlcNAc(b1-2)Man(a1-3)]Man(b1-4)GlcNAc(b1-4)GlcNAc
# In short: as §1
# [21] = target: GlcNAc(b1-3)Gal(b1-4)GlcNAc
# In short: as §1
# [22] = target: GlcNAc(b1-3)Gal(b1-4)GlcNAc(b1-3)Gal(b1-4)GlcNAc(b1-3)Gal(b1-4)GlcNAc(b1-2)Man(a1-3)[GlcNAc(b1-3)Gal(b1-4)GlcNAc(b1-3)Gal(b1-4)GlcNAc(b1-3)Gal(b1-4)GlcNAc(b1-2)Man(a1-6)]Man(b1-4)GlcNAc(b1-4)[Fuc(a1-6)]GlcNAc
# In short: as §1
# [23] = target: GlcNAc(b1-3)Gal(b1-4)GlcNAc(b1-3)Gal(b1-4)GlcNAc(b1-3)Gal(b1-4)GlcNAc(b1-3)Gal(b1-4)GlcNAc(b1-2)Man(a1-3)[GlcNAc(b1-3)Gal(b1-4)GlcNAc(b1-3)Gal(b1-4)GlcNAc(b1-3)Gal(b1-4)GlcNAc(b1-3)Gal(b1-4)GlcNAc(b1-2)Man(a1-6)]Man(b1-4)GlcNAc(b1-4)GlcNAc
# In short: as §1
# [24] = target: GlcNAc(b1-3)Gal(b1-4)GlcNAc(b1-3)Gal(b1-4)GlcNAc(b1-3)Gal(b1-4)GlcNAc(b1-3)Gal(b1-4)GlcNAc(b1-2)Man(a1-3)[GlcNAc(b1-3)Gal(b1-4)GlcNAc(b1-3)Gal(b1-4)GlcNAc(b1-3)Gal(b1-4)GlcNAc(b1-3)Gal(b1-4)GlcNAc(b1-2)Man(a1-6)]Man(b1-4)GlcNAc(b1-4)[Fuc(a1-6)]GlcNAc
# In short: as §1
# [25] = target: GlcNAc(b1-6)GalNAc
# In short: as §1
# [26] = target: Kdn(a2-3)Gal(b1-3)GlcNAc
# In short: as §1
# [27] = target: Man(a1-2)Man(a1-3)[Man(a1-2)Man(a1-6)]Man(a1-6)[Man(a1-2)Man(a1-2)Man(a1-3)]Man(b1-4)GlcNAc(b1-4)GlcNAc
# In short: as §1
# [28] = target: Neu5Ac(a2-3)Gal
# In short: as §1
# [29] = target: Neu5Ac(a2-3)Gal(b1-3)GlcNAc(b1-6)GalNAc
# In short: as §1
# [30] = target: Neu5Ac(a2-3)Gal(b1-3)[Fuc(a1-4)]GlcNAc(b1-3)Gal(b1-3)[Fuc(a1-4)]GlcNAc
# In short: as §1
# [31] = target: Neu5Ac(a2-3)Gal(b1-3)[Neu5Ac(a2-6)]GlcNAc(b1-3)[Fuc(a1-3)[Gal(b1-4)]GlcNAc(b1-6)]Gal(b1-4)Glc
# In short: as §1
# [32] = target: Neu5Ac(a2-3)Gal(b1-4)Glc
# In short: as §1
# [33] = target: Neu5Ac(a2-3)Gal(b1-4)[Fuc(a1-3)]GlcNAc(b1-3)GalNAc
# In short: as §1
# [34] = target: Neu5Ac(a2-6)Gal(b1-4)GlcNAc(b1-2)Man(a1-3)[Neu5Ac(a2-6)Gal(b1-4)GlcNAc(b1-2)Man(a1-6)]Man(b1-4)GlcNAc(b1-4)GlcNAc
# In short: as §1
# [35] = target: Neu5Ac(a2-6)Gal(b1-4)GlcNAc(b1-2)Man(a1-3)[Neu5Ac(a2-6)Gal(b1-4)GlcNAc(b1-2)Man(a1-6)]Man(b1-4)GlcNAc(b1-4)[Fuc(a1-6)]GlcNAc
# In short: as §1
# [36] = target: Neu5Ac(a2-6)Gal(b1-4)GlcNAc(b1-2)Man(a1-6)[Man(a1-3)]Man(b1-4)GlcNAc(b1-4)GlcNAc
# In short: as §1
# [37] = target: Neu5Ac(a2-6)Gal(b1-4)GlcNAc(b1-6)GalNAc
# In short: as §1
# [38] = target: Neu5Ac(a2-8)Neu5Ac(a2-3)Gal(b1-3)GalNAc(b1-4)[Neu5Ac(a2-8)Neu5Ac(a2-3)]Gal(b1-4)Glc
# In short: as §1
# [39] = target: Neu5Ac(a2-8)Neu5Ac(a2-8)Neu5Ac
# In short: as §1
binder,measurement,setting,value
B1,glycan array binding signal (z-score),[1],-1.26
same,glycan array binding signal (z-score),[2],-0.382
same,glycan array binding signal (z-score),[3],-0.356
same,glycan array binding signal (z-score),[4],0.826
same,glycan array binding signal (z-score),[5],-0.618
same,glycan array binding signal (z-score),[6],5.11
same,glycan array binding signal (z-score),[7],3.67
same,glycan array binding signal (z-score),[8],5.95
same,glycan array binding signal (z-score),[9],3.07
same,glycan array binding signal (z-score),[10],3.58
same,glycan array binding signal (z-score),[11],-0.383
same,glycan array binding signal (z-score),[12],-0.788
same,glycan array binding signal (z-score),[13],-0.186
same,glycan array binding signal (z-score),[14],-0.269
same,glycan array binding signal (z-score),[15],5.68
same,glycan array binding signal (z-score),[16],-0.075
same,glycan array binding signal (z-score),[17],3.37
same,glycan array binding signal (z-score),[18],3.13
same,glycan array binding signal (z-score),[19],-0.323
same,glycan array binding signal (z-score),[20],5.41
same,glycan array binding signal (z-score),[21],-0.433
same,glycan array binding signal (z-score),[22],0.194
same,glycan array binding signal (z-score),[23],0.068
same,glycan array binding signal (z-score),[24],1.61
same,glycan array binding signal (z-score),[25],3.43
same,glycan array binding signal (z-score),[26],-0.092
same,glycan array binding signal (z-score),[27],-0.746
same,glycan array binding signal (z-score),[28],-0.419
same,glycan array binding signal (z-score),[29],4.59
same,glycan array binding signal (z-score),[30],-0.273
same,glycan array binding signal (z-score),[31],-0.251
same,glycan array binding signal (z-score),[32],-0.302
same,glycan array binding signal (z-score),[33],0.105
same,glycan array binding signal (z-score),[34],-0.115
same,glycan array binding signal (z-score),[35],-0.343
same,glycan array binding signal (z-score),[36],-0.516
same,glycan array binding signal (z-score),[37],-0.224
same,glycan array binding signal (z-score),[38],-0.349
same,glycan array binding signal (z-score),[39],-0.221
